GLP1R inv ag – acts as inverse agonist at human GLP-1 receptor; HEK293 GLP-1R CRE-luciferase, luminescence, 24 h; GLP-1R form is constitutively active; AID 624417; P43220; 1.6% of 410,000 active; Potency, µM (doses to about 38.3 µM), hits mostly inhibitors; further: nearly all actives have a fitted effect of over 55% in size
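Readout was luciferase luminescence, measured 12 min after detection reagent at room temperature. Beforehand, GLP-1R reporter HEK293 cells had sat 12 h, then received compounds for 24 hr at 37 deg C.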
GLP-1R agonist – agonists of human GLP-1 receptor. Potency, µM (series often up to 45.6 µM), actives largely listed as activators. HEK293 GLP-1R CRE-luciferase, luminescence, 4-6 h; cells express a hypersensitive GLP-1R form. AID 624172. 0.007% of 380,000 active. P43220
PTHR1 ag – PTHR1 (human) receptor agonism | Potency, µM (doses to about 115 µM), usual class: activators | HEK293 GP2 PTHR1 cells, GloSensor cAMP luminescence, 1 h | 0.075% of 410,000 active; further: nearly all actives have a fitted effect of over 55% in size
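HEK-293-derived GP2 cells expressing PTHR1 and a GloSensor cAMP reporter, 3,000/well, plated overnight, given luciferin plus IBMX (each 0.5 mM as added) for 1 h at 37 °C, then compound for 1 h at 37 °C. Luminescence was read after 15 min at room temperature.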
RGS4 inhibitor – blocks human RGS4-accelerated GTP hydrolysis; Transcreener GDP fluorescence polarization, RGS4-accelerated GTP hydrolysis; P49798; 0.039% of 390,000 active; Potency, µM (highest dose often 114 µM), hits mostly inhibitors; AID 504845; further: nearly all actives have a fitted effect of over 75% in size
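MLSMR compounds (23 nl, pin-transferred) preincubated 10 min at room temperature with a 500nM (2x) first reagent, then RGS4 at 900nM (2x) plus Transcreener GDP mix added; fluorescence polarization (620/688 nm) read before and after 90 min at 30 °C.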
GLP1R cytotox – cytotoxicity counter-screen for GLP-1 receptor inverse agonists. 0.13% of 410,000 active. Potency, µM (top dose mostly 38.3 µM), most hits filed as inhibitors. HEK293 cAMP-luciferase reporter cells, luminescence, 24 h;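 further: loss of luciferase light is scored as toxicity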
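Here, cytotoxicity is scored as loss of luminescence. The MLSMR collection was tested on cells seeded in medium containing 10% Nu serum, with a 24 hr compound exposure preceded by 12 hours of culture.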
KAT2A inh – inhibitors of human GCN5L2 histone acetyltransferase; AID 504327; 0.21% of 390,000 active; Potency, µM (highest dose often 58.9 µM), hits mostly inhibitors; GCN5L2 HAT assay, ThioGlo1 CoA-SH fluorescence
Target sequence (Q92830 whole entry, looked up): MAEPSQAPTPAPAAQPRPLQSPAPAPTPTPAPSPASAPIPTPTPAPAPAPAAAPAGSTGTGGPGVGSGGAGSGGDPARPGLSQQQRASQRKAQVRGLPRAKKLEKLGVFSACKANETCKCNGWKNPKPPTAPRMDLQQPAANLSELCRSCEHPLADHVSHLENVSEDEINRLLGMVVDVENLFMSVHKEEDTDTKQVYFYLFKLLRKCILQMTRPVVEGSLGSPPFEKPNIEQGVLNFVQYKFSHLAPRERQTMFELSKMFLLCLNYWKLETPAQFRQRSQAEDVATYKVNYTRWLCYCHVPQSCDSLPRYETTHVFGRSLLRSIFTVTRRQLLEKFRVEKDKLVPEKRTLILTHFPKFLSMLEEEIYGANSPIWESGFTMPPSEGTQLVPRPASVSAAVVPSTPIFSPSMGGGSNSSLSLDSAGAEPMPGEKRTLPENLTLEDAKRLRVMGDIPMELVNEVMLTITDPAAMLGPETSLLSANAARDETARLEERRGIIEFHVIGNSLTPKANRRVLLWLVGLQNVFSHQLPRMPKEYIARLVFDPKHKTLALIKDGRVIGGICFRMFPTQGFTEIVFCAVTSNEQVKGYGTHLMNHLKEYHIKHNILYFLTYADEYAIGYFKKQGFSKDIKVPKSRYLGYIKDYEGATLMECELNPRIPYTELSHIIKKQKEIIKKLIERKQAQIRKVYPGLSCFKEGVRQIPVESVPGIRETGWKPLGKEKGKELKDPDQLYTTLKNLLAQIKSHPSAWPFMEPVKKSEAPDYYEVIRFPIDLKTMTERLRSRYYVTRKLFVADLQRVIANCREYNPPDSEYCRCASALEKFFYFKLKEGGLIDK
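ThioGlo1-coupled HAT assay: 20nM GCN5L2, 70uM acetyl-CoA, 75uM H3(1-25) peptide, pH 7.5. Fluorescence read at 340/540nm at start and after 20 min at room temperature.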
Of the large screens only hits and unclear results are named; the others gave an inactive call. Compounds with a hit are over-represented: about 1.8% of the library has one in this group of screens. The call rests on the fitted dose curve; in most records, active means well fitted curve in the direction sought with a large enough effect; inconclusive means small, poorly fitted or top-dose-only effect, or another doubt; inactive means no such curve, though single readings can be large; an effect the other way counts as inactive or inconclusive.

COc1ccc(Nc2ncc(C(=O)N3CCN(c4cccc(Cl)c4)CC3)c3ccccc23)cc1	GLP1R inv ag 8.91µM
CC1CCN(Cc2c(C(=O)N/N=C/c3cc(Br)ccc3O)nnn2-c2nonc2N)CC1	GLP1R inv ag 3.98µM
COc1ccc2c(Sc3ccc(Cl)cc3)c(C(=O)N3CCC(C)CC3)[nH]c2c1	GLP1R inv ag inconclusive, PTHR1 ag inconclusive (no result: GLP-1R agonist)
CCN(CC(=O)Nc1cc(S(=O)(=O)N2CCOCC2)ccc1Cl)Cc1ccccc1	GLP1R inv ag inconclusive
CCOC(=O)[C@]12CCC=C1N(Cc1ccco1)C(=O)[C@H](CC(=O)NCCC(C)C)C2	none (no result: RGS4 inhibitor, KAT2A inh)
Cc1ccc(SC[C@H](C)CN2CC[C@H](C(C)(C)C)CCC2=O)cc1	GLP1R inv ag 10µM
CC1=C(C(=O)Nc2ccccc2F)C(c2ccsc2)C2=C(CC(C)(C)CC2=O)N1 (stereo not given)	GLP1R inv ag inconclusive
O=C1CSC(=Nc2ccc(Cl)cc2)N1Cc1ccco1	GLP1R inv ag 8.91µM
Cn1c(=N)n(CC(=O)c2ccc(Cl)c(Cl)c2)c2ccccc21	GLP1R inv ag 7.08µM
Cc1ccc(C(C#N)c2ccc(C(=O)c3ccc(F)cc3)cc2)cc1 (stereo not given)	GLP1R inv ag 11.2µM
CCOC(=O)Nc1sc2c(c1C(N)=O)CCC(C)C2 (stereo not given)	RGS4 inhibitor inconclusive
Cc1nn(-c2ccccc2)c(Cl)c1C(=O)OCC(=O)NCCc1ccccc1	GLP1R inv ag inconclusive
COC(=O)C1=C(C)N(c2ccc(Cl)c(Cl)c2)C(=O)C1	GLP1R inv ag 12.6µM
CCOC(=O)N1CCC(N(CCN(C)C)C(=S)Nc2cccc(SC)c2)CC1	GLP1R inv ag 5.62µM
CCC(Oc1ccc(F)cc1)C(=O)Nc1nc(-c2ccc(F)cc2)ns1 (stereo not given)	GLP1R inv ag 10µM (no result: GLP-1R agonist)
CCCn1nc(NS(=O)(=O)c2cccc3nonc23)c2cc3cc(C)ccc3nc21	none
Cn1c(=N)n(CC(=O)c2ccccc2)c2ccccc21	GLP1R inv ag 11.2µM
Cc1cc(S(=O)(=O)N2CCN(CC(=O)N(C)Cc3ccccc3)CC2)ccc1Br	GLP1R inv ag 8.91µM
COc1ccccc1-[n+]1c(C)cc(/C=C2\Sc3ccccc3N2C)cc1C	GLP1R inv ag 2.5µM
Cc1ccccc1NC1=C/C(=N\S(=O)(=O)c2ccc(C(=O)O)cc2)c2ccccc2C1=O	GLP1R inv ag 8.9µM, GLP1R cytotox inconclusive
COc1ccc(C2/C=C\CN(C(=O)c3ccc(C)cc3)[C@H](Cc3ccccc3)C(=O)N2Cc2ccc(F)cc2)cc1 (stereo not given in full)	GLP1R inv ag 10µM
CCC(C)Sc1cccc(-c2nc3cnccn3c2NC2CCCCC2)c1 (stereo not given)	GLP1R inv ag 10µM, KAT2A inh inconclusive
COc1ccc(N(CC(=O)Nc2ccc(S(=O)(=O)N3CCOCC3)cc2)S(=O)(=O)c2ccccc2)cc1	none
CC1=CC(C)C(/C=N/N=C(N)N)C(C)C1 (stereo not given)	GLP1R inv ag 8.9µM
Cc1[nH]n(-c2ccc(Br)cc2)c(=O)c1/C=N/NC(=O)c1ccccc1	GLP1R inv ag inconclusive
CSCCNC(=O)C1(C)CCN1C(=O)c1cc(C)n(C)n1 (stereo not given)	none (no result: RGS4 inhibitor, KAT2A inh)
Cc1ccc2nc(-c3ccc(NC(=O)Cc4cccs4)cc3)[nH]c2c1	GLP1R cytotox inconclusive
CC[C@@H]1OC(=O)C[C@H](O)[C@@H](C)[C@@H](O[C@H]2O[C@@H](C)[C@H](O[C@@H]3C[C@](C)(O)[C@H](O)[C@@H](C)O3)[C@@H](N(C)C)[C@@H]2O)[C@@H](C=O)C[C@@H](C)C(=O)/C=C/C(C)=C[C@@H]1CO[C@H]1O[C@@H](C)[C@H](O)[C@H](OC)[C@@H]1OC	none (no result: GLP1R inv ag, PTHR1 ag, RGS4 inhibitor, GLP1R cytotox, KAT2A inh)
COc1ccc(C2=Nn3c(nnc3-c3ccccc3OC)SC2)cc1OCC1CC1	GLP-1R agonist 4µM (no result: GLP1R inv ag, GLP1R cytotox)
CC1=C(C(=O)OC(C)C)C(c2cccc([N+](=O)[O-])c2)C(C(=O)OC2CN(C(c3ccccc3)c3ccccc3)C2)=C(N)N1 (stereo not given)	none (no result: GLP1R inv ag, PTHR1 ag, RGS4 inhibitor, GLP1R cytotox)
Cn1c(=O)c2[nH]c(=S)n(Cc3ccccc3)c2n(C)c1=O	RGS4 inhibitor inconclusive (no result: KAT2A inh)
Cc1ccc(N2C(=O)N(CC(=O)Nc3ccc(C)c(C)c3)C(=O)C2C)cc1 (stereo not given)	GLP1R inv ag 10µM
CCCCOc1ccccc1C(=O)N(Cc1ccco1)C1CCS(=O)(=O)C1 (stereo not given)	none
CC(C)CCN(C(=O)c1csnn1)C(C(=O)NC1CCCCC1)c1ccc(F)cc1 (stereo not given)	GLP1R inv ag 10µM
Cc1cc(C)c(N=C2SCC(=O)N2Cc2ccco2)c(C)c1	GLP1R inv ag inconclusive
CC1CCN(Cc2c(C(=O)N/N=C/c3cc(Cl)ccc3O)nnn2-c2nonc2N)CC1	GLP1R inv ag inconclusive
O=C(CCS(=O)(=O)c1cc(Br)cc2c1N(C(=O)C1CC1)CC2)N1CCN(c2cccc(C(F)(F)F)c2)CC1	none (no result: GLP-1R agonist)
Cn1nc(-c2ccccc2)cc1NC(=O)c1ccccc1	GLP1R inv ag inconclusive
CCC(C(=O)Nc1cc(OC)ccc1OC)n1c(C)c2cnn(-c3ccccc3)c(=O)c2c1C (stereo not given)	none (no result: GLP-1R agonist)
COc1ccc(N(CC(=O)NCCSc2ccccc2)S(=O)(=O)c2ccccc2)c(OC)c1	GLP1R inv ag 10µM
O=C(NC(=S)Nc1ccc(Br)cn1)c1cccs1	GLP1R inv ag inconclusive, GLP1R cytotox inconclusive
CC1=C(C)CC(C(=O)NCCCN2CCCC2=O)C(C(=O)O)C1 (stereo not given)	none
Cc1ccc(C(CNS(=O)(=O)c2ccc(C)cc2)N2CCN(C)CC2)cc1 (stereo not given)	GLP1R inv ag inconclusive
COC(=O)c1nn(-c2ccccc2)c(Cl)c1/C=N/OCc1ccc(C)cc1	GLP1R inv ag 13µM
COc1ccc(C)cc1NC(=O)c1ccccc1NS(=O)(=O)c1ccc(Cl)s1	GLP1R inv ag 3.98µM
CCC(=O)N1CCC1(C)C(=O)Nc1ccc(C)c(C)c1 (stereo not given)	none (no result: RGS4 inhibitor, KAT2A inh)
O=S(=O)(/C=C/C=C/S(=O)(=O)c1ccccc1)c1ccccc1	RGS4 inhibitor inconclusive, GLP1R cytotox 0.631µM (no result: KAT2A inh)
c1ccc(Nc2nc(NCc3ccco3)c3ccccc3n2)cc1	GLP1R inv ag 2.24µM, GLP1R cytotox inconclusive

Bioassay records (PubChem BioAssay)
